Data as given in ChEMBL document CHEMBL1961873, “Compounds: GSK PKIS; Assays: Nanosyn kinase panel” (2012).

Assays:
[1] = biological target: T1, Serine/threonine-protein kinase TBK1 (Homo sapiens) (UniProt Q9UHD2); conditions: at 1 µM;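 also: values are mean inhibition of TBK1, screened as part of the GSK published kinase inhibitor set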
T1 sequence (whole entry): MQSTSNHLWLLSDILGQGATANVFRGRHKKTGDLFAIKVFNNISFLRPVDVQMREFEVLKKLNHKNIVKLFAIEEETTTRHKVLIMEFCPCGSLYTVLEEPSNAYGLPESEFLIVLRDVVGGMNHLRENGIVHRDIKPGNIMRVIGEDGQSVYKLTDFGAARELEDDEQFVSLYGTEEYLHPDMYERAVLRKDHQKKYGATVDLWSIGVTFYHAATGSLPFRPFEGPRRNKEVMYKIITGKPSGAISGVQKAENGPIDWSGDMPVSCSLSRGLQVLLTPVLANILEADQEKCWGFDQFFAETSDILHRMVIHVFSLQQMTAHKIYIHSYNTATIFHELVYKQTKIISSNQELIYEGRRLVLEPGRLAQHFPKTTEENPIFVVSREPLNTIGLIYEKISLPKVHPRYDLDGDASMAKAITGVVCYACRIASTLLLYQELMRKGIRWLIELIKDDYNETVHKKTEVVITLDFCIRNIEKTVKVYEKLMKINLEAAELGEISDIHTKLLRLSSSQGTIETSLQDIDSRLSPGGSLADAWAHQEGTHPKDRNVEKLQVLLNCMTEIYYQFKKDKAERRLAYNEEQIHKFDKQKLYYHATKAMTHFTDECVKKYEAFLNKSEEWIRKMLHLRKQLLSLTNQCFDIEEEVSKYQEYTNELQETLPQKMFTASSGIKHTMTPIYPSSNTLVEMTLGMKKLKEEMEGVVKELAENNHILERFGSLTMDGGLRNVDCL

[2] = biological target: T2, Testis-specific serine/threonine-protein kinase 1 (Homo sapiens) (UniProt Q9BXA7); conditions: at 0.1 µM
T2 sequence (whole entry): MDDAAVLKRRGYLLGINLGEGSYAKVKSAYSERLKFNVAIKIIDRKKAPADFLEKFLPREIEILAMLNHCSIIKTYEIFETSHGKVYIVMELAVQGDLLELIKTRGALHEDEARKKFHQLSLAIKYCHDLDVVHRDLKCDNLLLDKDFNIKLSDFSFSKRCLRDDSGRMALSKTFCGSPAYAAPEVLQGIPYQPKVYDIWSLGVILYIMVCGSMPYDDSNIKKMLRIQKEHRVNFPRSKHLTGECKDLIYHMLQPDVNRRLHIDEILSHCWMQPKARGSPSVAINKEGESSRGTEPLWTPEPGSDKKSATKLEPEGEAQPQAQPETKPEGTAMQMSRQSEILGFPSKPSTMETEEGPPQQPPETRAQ

[3] = biological target: T2, Testis-specific serine/threonine-protein kinase 1 (Homo sapiens); conditions: at 1 µM
[4] = biological target: T3, Testis-specific serine/threonine-protein kinase 2 (Homo sapiens) (UniProt Q96PF2); conditions: at 0.1 µM
T3 sequence (whole entry): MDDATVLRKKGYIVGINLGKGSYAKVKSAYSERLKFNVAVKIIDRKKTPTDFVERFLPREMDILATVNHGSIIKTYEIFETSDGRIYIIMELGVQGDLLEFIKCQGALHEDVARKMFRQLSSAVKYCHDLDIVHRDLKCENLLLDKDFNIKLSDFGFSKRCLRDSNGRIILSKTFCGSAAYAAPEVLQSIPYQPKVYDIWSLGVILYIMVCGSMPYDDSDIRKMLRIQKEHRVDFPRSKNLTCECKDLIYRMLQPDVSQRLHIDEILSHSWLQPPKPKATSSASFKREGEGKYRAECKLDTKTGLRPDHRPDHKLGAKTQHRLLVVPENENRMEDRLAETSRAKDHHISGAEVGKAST

[5] = biological target: T3, Testis-specific serine/threonine-protein kinase 2 (Homo sapiens); conditions: at 1 µM
[6] = biological target: Casein kinase I isoform alpha (Homo sapiens) (UniProt P48729); conditions: at 0.1 µM
[7] = biological target: Casein kinase I isoform alpha (Homo sapiens) (UniProt P48729); conditions: at 1 µM
[8] = biological target: Casein kinase I isoform gamma-1 (Homo sapiens) (UniProt Q9HCP0); conditions: at 0.1 µM
[9] = biological target: Casein kinase I isoform gamma-1 (Homo sapiens) (UniProt Q9HCP0); conditions: at 1 µM
[10] = biological target: Casein kinase I isoform gamma-2 (Homo sapiens) (UniProt P78368); conditions: at 0.1 µM;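 also: values are mean inhibition figures reported as part of the GSK PKIS dataset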
Chain of Casein kinase I isoform gamma-2 (Homo sapiens) (P78368 whole entry, looked up, canonical isoform): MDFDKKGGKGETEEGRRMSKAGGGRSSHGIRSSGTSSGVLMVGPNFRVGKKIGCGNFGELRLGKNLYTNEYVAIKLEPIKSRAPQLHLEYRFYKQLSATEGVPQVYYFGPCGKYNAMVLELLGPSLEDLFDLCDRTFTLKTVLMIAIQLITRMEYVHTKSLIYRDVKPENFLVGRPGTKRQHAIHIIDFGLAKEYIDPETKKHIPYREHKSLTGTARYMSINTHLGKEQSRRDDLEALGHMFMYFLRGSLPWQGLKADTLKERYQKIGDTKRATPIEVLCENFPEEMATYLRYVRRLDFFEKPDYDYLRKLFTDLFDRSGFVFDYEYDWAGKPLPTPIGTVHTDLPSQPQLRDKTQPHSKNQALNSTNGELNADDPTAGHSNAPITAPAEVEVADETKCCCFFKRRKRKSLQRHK

Chain of Casein kinase I isoform gamma-1 (Homo sapiens) (Q9HCP0 whole entry, looked up, canonical isoform): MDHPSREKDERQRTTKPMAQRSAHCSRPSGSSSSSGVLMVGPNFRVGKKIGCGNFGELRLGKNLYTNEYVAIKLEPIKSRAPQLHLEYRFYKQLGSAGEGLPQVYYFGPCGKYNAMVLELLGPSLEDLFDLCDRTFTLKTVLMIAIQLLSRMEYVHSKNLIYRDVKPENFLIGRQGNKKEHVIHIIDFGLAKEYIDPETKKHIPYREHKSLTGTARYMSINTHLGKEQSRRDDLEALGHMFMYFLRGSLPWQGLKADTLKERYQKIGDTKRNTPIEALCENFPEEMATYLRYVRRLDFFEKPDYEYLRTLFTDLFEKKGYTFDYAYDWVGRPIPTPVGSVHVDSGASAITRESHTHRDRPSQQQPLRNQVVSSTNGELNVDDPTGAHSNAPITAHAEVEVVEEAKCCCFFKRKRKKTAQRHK
Chain of Casein kinase I isoform alpha (Homo sapiens) (P48729 2-337 limits assumed): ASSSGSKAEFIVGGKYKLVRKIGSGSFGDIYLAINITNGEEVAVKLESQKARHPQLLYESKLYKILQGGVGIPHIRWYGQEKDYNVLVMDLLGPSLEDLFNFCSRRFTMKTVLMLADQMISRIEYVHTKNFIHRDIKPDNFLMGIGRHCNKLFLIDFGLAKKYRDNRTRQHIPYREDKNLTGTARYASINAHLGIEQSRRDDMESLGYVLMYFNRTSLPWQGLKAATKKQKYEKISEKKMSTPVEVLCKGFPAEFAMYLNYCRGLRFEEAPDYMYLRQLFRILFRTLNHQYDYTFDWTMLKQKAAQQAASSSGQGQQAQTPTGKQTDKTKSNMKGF

| SMILES | inhibition [1] [%] | inhibition [2] [%] | inhibition [3] [%] | inhibition [4] [%] | inhibition [5] [%] | inhibition [6] [%] | inhibition [7] [%] | inhibition [8] [%] | inhibition [9] [%] | inhibition [10] [%] |
| --- | --- | --- | --- | --- | --- | --- | --- | --- | --- | --- |
| C[C@@H](Oc1cc(-n2cnc3ccc(OC4CCN(C)CC4)cc32)sc1C(N)=O)c1ccccc1Cl | 4.33 | 4.11 | 10.3 | 2.61 | 1.72 | 4.09 | 6.16 | 0.61 | -0.21 | 0.26 |
| CS(=O)(=O)CCNCc1cc(-c2cc3c(Nc4ccc(OCc5cccc(F)c5)c(Cl)c4)ncnc3s2)cs1 | 4.88 | 4.02 | 4.37 | 2.22 | 2.42 | 6.3 | 8.73 | 3.81 | 4.73 | 3.23 |
| NCc1ccc(-n2c(-c3nonc3N)nc3cnccc32)cc1 | 11.6 | 9.68 | 32.2 | 3.06 | 3.08 | 3.56 | 9.76 | 5.74 | 8.48 | 3.49 |
| O=C(NCC1CC1)c1ccc(-c2cccc(C(=O)NC3CC3)c2)cc1 | 0.69 | 2.17 | -0.94 | 0.33 | -1.83 | 2.21 | 3.38 | 2.43 | 3.84 | 1.59 |
| O=C1NC(=O)C(c2cccc(Cl)c2)=C1Nc1ccc(Cl)c(C(=O)O)c1 | 5.8 | 4.88 | 4.16 | 3.03 | 4.21 | 1.07 | 2.57 | 2.32 | 1.79 | 2.25 |
| COc1cc2ncn(-c3cc(OCCc4ccccc4)c(C(N)=O)s3)c2cc1OC | 22.3 | 1.85 | 2.26 | -0.18 | -0.8 | 2.37 | 3.77 | 3.01 | 5.65 | 2.92 |
| O=C(Nc1n[nH]c2nc(-c3ccc(O)cc3)c(Br)cc12)C1CC1 | 22.6 | 5.99 | 5.96 | 3.73 | 4.53 | 4.72 | 5.83 | 4.64 | 5.67 | 4.14 |
| NC(=O)c1cc(-c2ccncc2)cc(-c2ccccc2)c1N | 9.27 | 3.7 | 5.71 | 2.4 | 1.64 | 4.55 | 7.76 | 4.75 | 5.37 | 3.86 |
| CNC(=O)c1cncc(/C=C/c2c(C)cccc2C)c1 | 0.94 | 0.04 | -1.47 | -0.04 | -1.42 | 4.35 | 2.33 | -2.91 | -2.08 | -2.38 |
| CCS(=O)(=O)c1ccc(OC)c(Nc2ncc(-c3cccc(-c4ccccc4F)c3)o2)c1 | 5.42 | 0.94 | -0.72 | 0.42 | -0.69 | -0.76 | 4.53 | 0.32 | 0.08 | -0.86 |
| CCc1nccc2c1nc(-c1nonc1N)n2CC | 6.1 | 0.58 | 0.27 | -0.65 | -0.91 | 3.39 | 3.67 | 0.76 | 2.98 | 0.48 |
| COc1cccc(/C=N/Nc2ncnc3c2cnn3-c2cccc(OC)c2)c1 | 1.31 | 3.46 | 3.86 | 2.47 | 1.38 | 3.37 | 6.05 | 2.82 | 3.51 | 3.16 |
| c1ccc(Oc2ccc(Nc3ncc(-c4ccccc4)o3)cc2)cc1 | 2.41 | 1.11 | 1.56 | 0.35 | 0.74 | 5.38 | 7.2 | 0.74 | 2.02 | 0.49 |
| C#Cc1cccc(Nc2ncnc3ccc(OCCCCNCCS(C)(=O)=O)cc23)c1 | 8.32 | 6.03 | 6.34 | 2.32 | 2.71 | 2.51 | 7.93 | 0.79 | 1.77 | 0.57 |
| COc1ccc2ncn(-c3cc(O[C@H](C)c4ccccc4Cl)c(C(N)=O)s3)c2c1 | 3.86 | 2.29 | 2.54 | 0.96 | 1.28 | 2.14 | 2.16 | 0.39 | -0.54 | -0.05 |
| COc1ccc2cc(-c3c(-c4ccncc4)nc(-c4ccc(S(C)(=O)=O)cc4C)n3C)ccc2c1 | 5.22 | 4.54 | 6.64 | 2.43 | 3.81 | 2.38 | 4 | 3.35 | 4.23 | 2.92 |
| CCc1ccc(Oc2nccc(-c3c(-c4ccc(F)cc4)ncn3C3CCNCC3)n2)cc1 | 4.95 | 3.27 | 5.22 | 1.61 | 2.6 | 6.84 | 36.5 | 3.65 | 14.8 | 3.26 |

| SMILES | inhibition [1] [%] | inhibition [2] [%] | inhibition [3] [%] | inhibition [4] [%] | inhibition [5] [%] | inhibition [6] [%] | inhibition [7] [%] | inhibition [8] [%] | inhibition [9] [%] | inhibition [10] [%] |
| --- | --- | --- | --- | --- | --- | --- | --- | --- | --- | --- |
| O=C1Nc2ccc(I)cc2C1=Cc1cc(Br)c(O)c(Br)c1 | 2.5 | 4.56 | 5.45 | 2.33 | 2.81 | 5.08 | 6.76 | 3.7 | 5.38 | 3.7 |
| COC(=O)Nc1nc2ccc(Sc3ccc(NC(=O)Nc4cc(C(F)(F)F)ccc4F)cc3)cc2[nH]1 | 2.38 | -0.48 | -2.84 | -0.2 | -1.84 | -0.33 | 1.98 | -0.12 | 0.47 | -0.85 |
| CN1CCN(CCCNc2nc3ccc(Oc4ccc(NC(=O)Nc5cc(C(F)(F)F)ccc5F)cc4)cc3[nH]2)CC1 | 3.78 | 0.87 | -0.16 | -0.81 | -1.46 | 1.84 | 0.56 | -1.36 | -3.19 | -4.72 |
| COc1ccc2cc(-c3c(-c4ccncc4)nc(-c4ccc([S+](C)[O-])cc4C)n3C)ccc2c1 (stereo not given) | 1.97 | 0.4 | -0.58 | 0.06 | -0.06 | 0.77 | 0.53 | -0.99 | -0.39 | -0.73 |
| Fc1ccc(-c2nc3n(c2-c2ccncc2)CCS3)cc1 | 2.87 | 3.08 | 2.73 | 1.01 | 0.48 | 10.8 | 42.4 | 0.76 | 5.36 | -1.13 |
| CS(=O)(=O)CCNCc1ccc(-c2ccc3ncnc(Nc4ccc(OCc5ccccc5)c(Br)c4)c3c2)o1 | 1.05 | 2.71 | 2.53 | 1.22 | 1 | 1.67 | 0.68 | 0.63 | -0.07 | -0.49 |
| CCN(CC)Cc1ccc(Nc2nccc(-c3cnn4ncccc34)n2)cc1 | 12.3 | 5.5 | 26.5 | 0.81 | 2.16 | 15.2 | 54.3 | 2.36 | 6.01 | 1.79 |
| Cc1nnc(-c2ccc(C)c(-c3ccc(C(=O)NCc4ccc(Cl)cc4)cc3)c2)o1 | 3.88 | 4.06 | 4.33 | 1.65 | 3.27 | 2.79 | 4.63 | 0.71 | 2.06 | -1.05 |
| COc1cc2ncn(-c3cc(OCc4cccs4)c(C(N)=O)s3)c2cc1OC | 16.7 | 4.25 | 8.81 | 2.91 | 7.11 | 2 | 3.36 | -0.26 | -1.01 | -1.54 |
| CN(C)CCOc1ccc(-c2cc(-c3ccc4c(c3)CCC4=NO)c(-c3ccncc3)o2)cc1 | -0.95 | -0.74 | 0.17 | 0.18 | 1.16 | -1.99 | -1.5 | -1.03 | -0.13 | -0.84 |
| CCC(=O)Nc1ccc(C)c(-c2ccc(C(=O)NCC3CC3)cc2)c1 | 2.69 | 3.66 | 3.59 | 1.6 | 1.74 | 2.53 | 3.41 | 2.54 | 3 | 2.3 |
| Fc1ccc(-c2ncn(CCCN3CCOCC3)c2-c2ccncc2)cc1 | 0.48 | -0.41 | -0.42 | -1.62 | -0.63 | 2.04 | 5.39 | 0.8 | 1.79 | 1.74 |
| NC(=O)c1cc(-c2ccc(F)cc2)cc(-c2ccncc2)c1N | 2.04 | 3.98 | 5.61 | 2.71 | 4.29 | 6.79 | 2.14 | 4.19 | 4.95 | 3.82 |
| O=C(Nc1n[nH]c2cc(-c3ccccc3)ccc12)C1CC1 | 8.06 | 2.16 | 2.02 | 1.41 | 0.6 | 3.51 | 5.68 | 5.13 | 5.75 | 4.46 |
| COc1ccc(C2=C(N3CCc4ccccc43)C(=O)NC2=O)cc1 | 7.18 | 4.87 | 6.13 | 3.64 | 3.35 | 3.74 | 8.77 | 3.77 | 4.09 | 3.12 |
| Cc1ccc(C(=O)NC2CCC2)cc1-c1ccc(C(=O)NCC2CC2)cc1 | 2.24 | 2.11 | 1.32 | 0.09 | -0.03 | 3.36 | 6.49 | 2.64 | 3.13 | 1.72 |
| CN(C)CCCNc1nccc(-c2c(-c3ccc(F)cc3)nn3cc(C(F)(F)F)ccc23)n1 | 4.86 | 1.45 | -1.19 | 0.61 | -2.11 | 1.35 | 14.8 | -2.45 | -1.14 | -3.5 |
